Source: PubChem (National Center for Advancing Translational Sciences (NCATS))
This excerpt belongs to a sample that is enriched for hits.
Sfp PPTase inh – inhibitors of Bacillus subtilis Sfp phosphopantetheinyl transferase | AID 1490 | Biochemical Sfp PPTase activity, qHTS | 310,000 compounds, 3.5% hits | Potency, µM, hits mostly inhibitors;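 further: the enzyme is Sfp with the accession as filed and its product quenches rhodamine fluorescence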
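After 15 min at room temperature with compound, 15 nM Sfp received 5 uM rhodamine-CoA plus 12.5 uM BHQ-2-ybbR (50 mM Hepes pH 7.6, 10 mM MgCl2). Rate came from the fluorescence difference over 30 min, ex 525/em 598 nm.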
VDR inh – inhibitors of human vitamin D receptor; P11473; VDR-SRC2-3 peptide fluorescence polarization, 2 h; Potency, µM, most hits filed as inhibitors; 400,000 compounds, 0.93% hits; AID 504847
Target sequence (P11473 whole entry, looked up): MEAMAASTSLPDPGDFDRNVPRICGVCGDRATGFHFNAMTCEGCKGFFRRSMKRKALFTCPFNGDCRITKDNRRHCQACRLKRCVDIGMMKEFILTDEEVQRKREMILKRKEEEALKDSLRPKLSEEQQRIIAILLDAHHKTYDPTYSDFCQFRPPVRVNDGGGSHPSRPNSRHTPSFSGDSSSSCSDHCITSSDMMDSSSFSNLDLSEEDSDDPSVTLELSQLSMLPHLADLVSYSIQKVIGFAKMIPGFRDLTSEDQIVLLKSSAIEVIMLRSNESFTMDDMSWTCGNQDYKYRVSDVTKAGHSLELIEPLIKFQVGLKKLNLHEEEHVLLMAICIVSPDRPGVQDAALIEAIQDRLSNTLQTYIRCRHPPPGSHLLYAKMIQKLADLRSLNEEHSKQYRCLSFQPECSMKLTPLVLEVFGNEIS
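Measured by FP: displacement of SRC2-3 coactivator peptide from VDR by library compounds, following a two-hour ambient incubation.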
ALOX12 inh – ALOX12 (human) lipoxygenase inhibition | 580,000 compounds, 1.1% hits | P18054 | purified 12hLO, xylenol orange hydroperoxide absorbance | Potency, µM (top dose mostly 108 µM), most hits filed as inhibitors | AID 1671190
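Purified human 12hLO (150 nM final) in 25 mM Hepes, 0.01% Triton X-100, pH 7.0 was preincubated 15 min at room temperature with compound. Then 40 uM arachidonic acid was added, 30 min. Hydroperoxide was read by Fe-XO absorbance ratio 573/405 nm.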
G9a block – blocks human histone lysine methyltransferase G9a | Q96KQ7 | G9a H3K9 monomethylation, AlphaScreen, 2 h | Potency, µM (highest dose often 102 µM), hits mostly inhibitors | 350,000 compounds, 8.8% hits; further: nearly all actives have a fitted effect of over 75% in size
Target sequence (Q96KQ7 913-1193 limits assumed): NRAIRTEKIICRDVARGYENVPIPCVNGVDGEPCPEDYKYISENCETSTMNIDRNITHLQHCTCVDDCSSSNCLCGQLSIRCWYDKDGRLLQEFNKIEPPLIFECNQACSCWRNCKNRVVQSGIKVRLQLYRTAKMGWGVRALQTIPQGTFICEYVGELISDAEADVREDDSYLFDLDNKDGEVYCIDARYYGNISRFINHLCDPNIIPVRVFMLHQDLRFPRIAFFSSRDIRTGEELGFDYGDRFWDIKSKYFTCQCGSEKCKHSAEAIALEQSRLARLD
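Chemiluminescent proximity detection of H3K9 monomethylation, read after 10 min bead incubation in the dark. Reaction: 20 nM G9a, 500 nM biotin-H3K9 peptide, 20 uM SAM cofactor, 2 h, room temperature, following 15 min enzyme-compound preincubation.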
GRP78 ERSR act – ER stress response induction in glioma | U87-MG GRP78 promoter luciferase reporter, 16 h | Potency, µM, hits mostly activators | 420,000 compounds, 0.02% hits; further: series mostly up to about 76 µM; nearly all actives have a fitted effect of over 35% in size
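ERSR induction read as luciferase luminescence (Bright-Glo, 10 min at room temperature) in stably transfected human U87-MG glioma cells exposed to compounds for 16 h, using GRP78 as sensor.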
Numbers stand for hits; i = inactive; ? = inconclusive; nt = no result shown; [ ] = another dose, or the depositor's remark. The call rests on the fitted dose curve; in most records, active means well fitted curve in the direction sought with a large enough effect; inconclusive means small, poorly fitted or top-dose-only effect, or another doubt; inactive means no such curve, though single readings can be large; an effect the other way counts as inactive or inconclusive.

SMILES	Sfp PPTase inh	VDR inh	ALOX12 inh	G9a block	GRP78 ERSR act
Cc1cc(C)c(C(=O)CCCC(=O)O)c(C)c1	nt	nt	i	nt	nt
Cc1nccn1CC(=O)N/N=C/c1c[nH]c2ccccc12	i	i	i	i	i
CCc1ccccc1NC(=O)CCCSc1nc(-c2ccco2)cc(C(F)(F)F)n1	nt	i	i	i	i
CCOc1ccc(-c2ccc(SC)nn2)cc1	i	i	i	i	i
Cc1nn(-c2ccccc2)c(C)c1CN(C)C(=O)CNC(=O)c1ccc(Cl)cc1	nt	nt	i	nt	nt
O=C(/C=C/c1cccc([N+](=O)[O-])c1)Nc1ccc(NC(=O)c2cccs2)cc1	i	i	?	i	i
O=C1N/C(=C/c2cccn2-c2ccc(F)cc2)C(=O)N1Cc1ccccc1F	i	i	i	?	i
CSCC[C@H](NC(=O)Cc1ccccc1)c1nc2ccccc2[nH]1	nt	nt	i	nt	nt
Cc1cc(=O)c(C(=O)Nc2nnc(C(C)C)s2)nn1-c1ccccc1F	nt	nt	i	nt	nt
COc1ccccc1C1/C(=C(/O)c2ccccc2)C(=O)C(=O)N1CCO (stereo not given)	i	i	?	i[12.7 µM]	i
Cc1nn(Cc2ccccc2)c2ncccc12	i	i	45µM	nt	i
O=C(NCc1cccs1)c1cnccn1	nt	nt	i	nt	nt
CN(C)S(=O)(=O)c1ccc(C(=O)Nc2ccccc2SCCC#N)cc1	14µM	i	?	5µM	i
COCCCNC(=S)N/N=C/c1ccc(O)cc1	i	i	?	i	i
COc1ccc(C(=O)Nc2cccc(NC(C)=O)c2)cc1Br	nt	nt	i	nt	nt
CC(=O)NCCC12CC3CC(CC(C3)C1)C2	nt	nt	i	nt	nt
O=S(=O)(NC[C@H]1O[C@@H](CO)[C@@H](O)[C@H]1N1CCN(c2ccccn2)CC1)c1ccc(Cl)cc1	nt	nt	18µM	nt	nt
O=c1ccc(-c2cc(-c3cccc(N4CCOCC4)c3)cn3cncc23)c[nH]1	nt	nt	i	nt	nt
Cc1ccc(C(=O)O)cc1NC(=S)NC(=O)c1ccc([N+](=O)[O-])c(C)c1	?	i	20µM	50µM	i
CCOc1ccc(C(C(=O)NC2CCCC2)N(CCCO)C(=O)c2ccc(-c3ccccc3)[nH]2)cc1 (stereo not given)	i	i	i	50µM	i
COc1ccc2nc(N3CCCC3)c(C#N)cc2c1	i	i	?	i	i
Cc1ccc(NC(=O)C2=Cc3sc4c(c3CS2)CCCC4)cc1C	nt	nt	7.08µM	nt	nt
CCCCn1c(-c2cc(Cl)ccc2OC)n[nH]c1=S	?	i	?	2µM	i
O=C(N/N=C/c1ccccn1)c1ccc([N+](=O)[O-])cc1Cl	50µM	i	i	i[0.501 µM]	i
CCCN(CCC)S(=O)(=O)c1ccc(C(=O)NCc2n[nH]c(=S)n2-c2ccc(Cl)c(Cl)c2)cc1	i	i	?	18µM	i
SMILES	Sfp PPTase inh	VDR inh	ALOX12 inh	G9a block	GRP78 ERSR act
CC1OC2(C)OC(=N)C1(C#N)C(C#N)(C#N)C2c1ccccc1 (stereo not given)	i	i	?	i	i
CC1(c2ccccc2)N(Cc2ccc(O)cc2)C(=O)OC12CCN(C(=O)C1CCC1)CC2 (stereo not given)	nt	nt	i	nt	nt
O=C(O)CSc1nnc(CNc2cccc(C(F)(F)F)c2)n1Cc1ccco1	40µM	i	i	i	i
CCN1/C(=C/c2ccc3ccccc3[n+]2CC)C=Cc2ccccc21	50µM	i	?	11µM	i
Cc1cc(C)c2nc(NC(=O)c3ccc(S(=O)(=O)N4CCC(C)CC4)cc3)sc2c1	nt	i	i	i	i
COc1ccc(C(=O)NCC(c2cccs2)N2CCc3ccccc32)cc1OC (stereo not given)	nt	i	?	40µM	i
Cc1cc(N=Nc2c(O)c3ccccc3[nH]c2=O)ccc1N=Nc1ccc(C(=O)N(C)C)cc1	i	i	i	79µM	i
O=C(CNCc1ccccc1Cl)Nc1ccc(C(=O)N2CCCCC2)cc1	?	i	i	5.62µM	i
COc1cc(OC)cc(-c2nnc(SCC(=O)N3CCCC3)o2)c1	i	i	i	i	i
O=C(O)C1CC(c2ccc(F)cc2)=NO1 (stereo not given)	i	i	i	13µM	i
CC1=C[C@@H](CNCc2ccccc2)[C@H](C(C)C)C[C@H]1Cc1nc2c(C)cccc2[nH]1	nt	nt	63µM	nt	nt
O=C(NC(=S)Nc1cccc(NC(=S)NC(=O)c2ccccc2)c1)c1ccccc1	nt	i	14µM	nt	i
O=C(Nc1ccc2c(c1)OCO2)NC1(C(F)(F)F)Oc2ccccc2O1	i	i	?	6.3µM	?
Cn1nnnc1SCC(=O)c1ccc(Br)s1	i	?	i	nt	i
O=S(=O)(c1ccc(-c2n[nH]c(=S)o2)cc1)N1CCCCC1	i	i	i	11µM	i
CCOC(=O)C1CCN(C2=NC(=O)/C(=C/c3ccc(OC)c(OC)c3)S2)CC1	i	i	i	39.8µM	i
COc1ccc(C(=O)NCc2ccc3c(c2)cc(C)n3C)cc1OC	i	i	i	?	i
O=C(Nc1ccccn1)c1ccc2c(c1)OCO2	i	i	i	50µM	i
Cc1cc(/C=C2\SC(=S)NC2=O)c(C)n1-c1ccc(O)cc1	45µM	i	28µM	nt	i
CC(=O)Nc1ccc(NC(=O)CC2Sc3ccccc3NC2=O)cc1 (stereo not given)	nt	i	i	?	i
CCn1c(SCC(N)=O)nnc1-c1ccco1	i	i	i	i	i
CC1CCN(S(=O)(=O)c2ccc(NC(=O)CN3CCCC3)cc2)CC1	i	i	?	10µM	i
CCOC(=O)c1[nH]c2ccc(Br)cc2c1NC(=O)CCN1CCCC(C)(C)C1	i	i	?	8.9µM	i
O=C(NNc1nc(-c2ccccc2)cs1)c1ccccc1	45µM	i	i	?	i
O=C(CN1CCCCCC1)Nc1ccccc1	?	i	i	4µM	i
SMILES	Sfp PPTase inh	VDR inh	ALOX12 inh	G9a block	GRP78 ERSR act
COC(=O)c1ccccc1NC(=O)c1ccc2c(c1)OCCO2	i	i	i	i	i
c1ccc(-c2noc(-c3cccnc3NCc3ccco3)n2)cc1	nt	i	i	18µM	i
CCN(CC)CCN1C(=O)C(=O)/C(=C(/O)c2c(C)[nH]c(C(=O)OC)c2C)C1c1ccc(C)o1 (stereo not given)	i	i	i	35µM	i
O=C(CSc1nnc2ccc(-c3ccncc3)nn12)N1CCCc2ccccc21	nt	nt	i	nt	nt
CCCCCCn1nc(C(=O)Nc2ccc(OC)c(NC(C)=O)c2)c2ccccc2c1=O	nt	nt	i	nt	nt
CCn1c(SCC(=O)N2c3ccccc3Sc3ccccc32)nnc1-c1ccco1	?	i	?	6.3µM	i
N#CC(=C=[N-])C1=C(C#N)C(c2ccccc2F)C([n+]2ccccc2)C(O)(C2CC2)N1 (stereo not given)	i	i	i	?	i
Cc1ccc[n+](-c2nc([O-])sc2/C=N/Nc2ccc([N+](=O)[O-])cc2)c1	i	i	i	11µM	i
Cc1cc(C)nc(N2N=C(C(C)(C)C)CC2=O)n1	i	i	i	3.5µM	i
CC(=O)Nc1ccc(Nc2nc(-c3ccc(NC(C)=O)cc3)cs2)cc1	nt	nt	i	nt	nt
